Reference: PubChem BioAssay AID1445 (SRMLSC, 2008)
About 910 (0.41%) of roughly 220,000 compounds were called active. The full list was thinned out, with actives kept by preference. Entries with a potency or affinity are not part of this list. Unmarked numbers belong to inactive results.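 Rule for the calls: active = primary inhibition above the hit cutoff, then over 50% inhibition at one or more dose response concentrations (cut at about 23% in these data, passing the limit was not always enough); inconclusive = conflicting primary data, or primary hits not chosen for dose response; inactive = low primary inhibition, or under 50% at every dose.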

target: Aminopeptidase N (Plasmodium falciparum (isolate 3D7)) (UniProt O96935); assay: P. falciparum M1AAP inhibitors, biochemical, fluorogenic H-Leu-NHMec substrate, 1536-well (AID 1445); conditions: recombinant M1AAP, H-Leu-NHMec fluorogenic kinetic assay; at 30 µM, hits give high values unless noted;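 note: plate controls were DMSO full reaction for no effect and no enzyme background for full effect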
Sequence (O96935 whole entry, looked up): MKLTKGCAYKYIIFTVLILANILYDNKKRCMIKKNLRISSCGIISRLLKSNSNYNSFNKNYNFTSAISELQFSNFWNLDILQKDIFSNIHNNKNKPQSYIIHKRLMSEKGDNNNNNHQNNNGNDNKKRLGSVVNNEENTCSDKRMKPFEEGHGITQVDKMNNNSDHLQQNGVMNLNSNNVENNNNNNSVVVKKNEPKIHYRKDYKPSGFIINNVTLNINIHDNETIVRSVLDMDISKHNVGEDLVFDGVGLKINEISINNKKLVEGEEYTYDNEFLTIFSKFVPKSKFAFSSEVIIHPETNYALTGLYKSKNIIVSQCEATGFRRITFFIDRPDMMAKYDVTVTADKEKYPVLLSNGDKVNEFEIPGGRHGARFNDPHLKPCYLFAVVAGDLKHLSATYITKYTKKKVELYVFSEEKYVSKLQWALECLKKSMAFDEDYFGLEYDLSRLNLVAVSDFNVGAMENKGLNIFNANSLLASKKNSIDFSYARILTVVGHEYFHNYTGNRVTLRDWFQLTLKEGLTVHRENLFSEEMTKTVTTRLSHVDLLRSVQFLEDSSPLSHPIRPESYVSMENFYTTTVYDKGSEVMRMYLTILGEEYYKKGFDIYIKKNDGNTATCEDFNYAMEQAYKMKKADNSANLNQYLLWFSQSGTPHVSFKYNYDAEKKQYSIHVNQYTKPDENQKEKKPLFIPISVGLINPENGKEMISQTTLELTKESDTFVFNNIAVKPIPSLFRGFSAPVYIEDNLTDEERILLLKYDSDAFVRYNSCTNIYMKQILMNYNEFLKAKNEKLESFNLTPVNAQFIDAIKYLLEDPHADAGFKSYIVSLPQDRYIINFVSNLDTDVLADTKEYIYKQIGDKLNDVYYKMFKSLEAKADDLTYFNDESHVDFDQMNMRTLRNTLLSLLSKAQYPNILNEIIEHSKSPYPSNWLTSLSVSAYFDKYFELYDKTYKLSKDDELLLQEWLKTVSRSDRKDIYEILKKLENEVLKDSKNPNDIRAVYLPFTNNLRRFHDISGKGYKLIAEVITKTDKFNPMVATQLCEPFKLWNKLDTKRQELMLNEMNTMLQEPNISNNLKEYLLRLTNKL

Row | Compound | inhibition
1 | COCc1cc(C)nc(OCC(=O)N/N=C/c2ccco2)c1C#N | 9.71%
2 | Cc1ccc(S(=O)(=O)Nc2cccc(-c3cn4ccsc4n3)c2)cc1 | 7.08%
3 | CSc1ccccc1C(=O)C1CCCN(C(=O)c2ccc(N3CCOCC3)cc2)C1 (configuration not stated) | 0.54%
4 | Cc1noc(NS(=O)(=O)c2ccc(NC(=O)CSc3ncccn3)cc2)c1C | 1.83%
5 | C=C1CCN([C@@H](C)C(=O)NCc2ccc(OC)cc2)S(=O)(=O)c2ccccc21 | 6.29%
6 | O=C(CCc1ccccc1)N/N=C/c1cc(Br)ccc1O | 16.7%
7 | Oc1c(C(c2cccc(F)c2)N2CCN(Cc3ccccc3)CC2)sc2ncnn12 (configuration not stated) | 9.71%
8 | Cc1ccc(S(=O)(=O)Nc2nc3ccccc3nc2NCc2ccco2)cc1C | 25.4% (active)
9 | COc1cc(N2CN=c3s/c(=C\c4ccccn4)c(=O)n3C2)cc(OC)c1OC | 5.01%
10 | FC(F)(F)c1ccccc1CN1CCN(C2CCCCCC2)CC1 | 3.5%
11 | Cc1ccc(NC(=O)C2CCN(C(=O)c3ccccc3C)CC2)cc1 | 4.97%
12 | CS(=O)(=O)c1ccc(Cl)c(NC(=O)COC(=O)c2cccc(C#N)c2)c1 | 6.76%
13 | CCCCNC(=O)CSc1nc2ccsc2c(=O)n1CCCC(=O)NCCc1ccc(S(N)(=O)=O)cc1 | 4.74%
14 | Cc1cc2c(=O)oc(-c3ccccc3Br)nc2s1 | -4.08%
15 | CCOc1ccc(NC(=O)CN(C)C(=O)C2CCCC2)cc1OCC | 8.15%
16 | COc1cc(/C=C/C(=O)O)cc(S(=O)(=O)Nc2ccc3nc(C)sc3c2)c1OC | 3.42%
17 | CN(C)C(=O)CN1C(=O)C2CCCCN2C(=O)c2ccccc21 (configuration not stated) | 8.25%
18 | CCc1nn(C(C)C(=O)NCCc2ccc(OC)c(OC)c2)c(=O)c2cc3occc3n12 (configuration not stated) | 10.4%
19 | CCc1cc2ccc(C)cc2nc1SCC(=O)Nc1cc(OC)c(OC)cc1C(=O)O | 17.6%
20 | Cn1c(=O)c2c(nc(SCCN3CCOCC3)n2Cc2ccccc2)n(C)c1=O | 7.6%
21 | CC/C(=C\C1CCCCC1)C(NP(=O)(c1ccccc1)c1ccccc1)c1ccccc1 (configuration not stated) | 5.64%
22 | CC1CCN(S(=O)(=O)c2ccc(NC(=O)CCN3C(=O)c4ccccc4C3=O)cc2)CC1 | 4.02%
23 | COc1ccccc1/C=C/C(=O)NCC(=O)N/N=C/c1cc(Br)ccc1OC | 22.4%
24 | COCCCNC(=O)Cn1nnc(-c2ccc(NC(=O)c3ccccc3F)cc2)n1 | 0.6%
25 | CCC(C)NCCCCOc1cc(C)cc(C(C)C)c1 (configuration not stated) | 3.28%
26 | O=C(CN1CCN(Cc2ccc(Cl)cc2)C1=O)NCCN1CCCC1 | 1.07%
27 | O=C(NNC(=O)c1ccccc1Cl)c1ccccc1Cl | -3.69%
